Results: PubChem BioAssay
Results filed as inconclusive are left out. The source made the active and inactive calls.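 How the source made its calls, unless noted: active means viability at or below 10% of carrier control in both of two separate runs; inconclusive means viability at or below 10% in only one of the two runs; inactive means the rest.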

Key:
[1] = Her2 expression decrease, cell viability multiplex – SKBR3 breast tumor cells, AlphaScreen, ATP viability, primary screen (AID 461;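 active means Her2 level under about 52% in both replicate screens, with viability over 70% of control, limit read from the data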;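 on Her2 level: lower value means less Her2 protein in the cells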;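 on viability: percent of carrier control wells set as 100% viability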); details: SKBR3 Her2 protein level, 18-24 h, measured here: SKBR3 viability, ATP luminescence, at 10 µM
[2] = target: Receptor tyrosine-protein kinase erbB-2 (Homo sapiens) (UniProt P04626); test: as above; details: 18-24 h, at 10 µM, stronger effect = lower value
Chain of Receptor tyrosine-protein kinase erbB-2 (Homo sapiens) (P04626 whole entry, looked up): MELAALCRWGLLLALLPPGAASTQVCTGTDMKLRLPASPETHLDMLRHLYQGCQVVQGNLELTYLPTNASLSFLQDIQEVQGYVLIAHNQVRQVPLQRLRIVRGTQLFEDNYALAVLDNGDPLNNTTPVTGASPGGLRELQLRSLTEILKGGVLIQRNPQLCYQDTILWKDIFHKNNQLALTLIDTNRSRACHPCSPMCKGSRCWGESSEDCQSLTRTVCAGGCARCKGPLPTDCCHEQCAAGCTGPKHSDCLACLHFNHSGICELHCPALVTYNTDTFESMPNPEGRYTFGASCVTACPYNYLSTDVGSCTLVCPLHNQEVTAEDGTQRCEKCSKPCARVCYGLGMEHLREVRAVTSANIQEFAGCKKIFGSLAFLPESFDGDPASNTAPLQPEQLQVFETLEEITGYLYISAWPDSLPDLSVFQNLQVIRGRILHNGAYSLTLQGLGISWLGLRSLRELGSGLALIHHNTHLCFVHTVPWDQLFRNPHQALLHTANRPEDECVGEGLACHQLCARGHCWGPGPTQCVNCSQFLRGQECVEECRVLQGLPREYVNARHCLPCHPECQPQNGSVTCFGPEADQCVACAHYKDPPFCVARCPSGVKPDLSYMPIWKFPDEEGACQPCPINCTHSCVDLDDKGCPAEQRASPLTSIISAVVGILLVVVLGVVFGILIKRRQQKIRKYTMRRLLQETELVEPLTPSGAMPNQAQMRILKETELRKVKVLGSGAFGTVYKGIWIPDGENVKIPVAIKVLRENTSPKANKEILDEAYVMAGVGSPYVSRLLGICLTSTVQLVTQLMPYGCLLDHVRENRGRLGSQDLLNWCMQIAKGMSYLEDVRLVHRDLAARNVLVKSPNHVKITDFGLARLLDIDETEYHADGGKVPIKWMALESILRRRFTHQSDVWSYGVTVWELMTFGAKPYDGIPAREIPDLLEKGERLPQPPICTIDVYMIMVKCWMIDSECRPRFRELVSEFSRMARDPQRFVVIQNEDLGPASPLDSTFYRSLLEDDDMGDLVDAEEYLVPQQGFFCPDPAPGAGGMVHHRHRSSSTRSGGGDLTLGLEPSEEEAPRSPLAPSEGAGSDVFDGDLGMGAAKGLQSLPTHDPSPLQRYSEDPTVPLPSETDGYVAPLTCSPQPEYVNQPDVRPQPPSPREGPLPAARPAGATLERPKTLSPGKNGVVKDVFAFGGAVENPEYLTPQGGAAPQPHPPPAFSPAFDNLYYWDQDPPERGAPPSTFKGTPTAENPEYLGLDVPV

[3] = reduced viability of SK-BR-3 breast cancer cells – cell-based, 24 h, human, pilot screen (AID 572); details: SK-BR-3 viability, CellTiter-Glo luminescence, at 10 µM, stronger effect = lower value;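 further: compound exposure lasted between 18 and 24 h rather than exactly 24 h; 100% = carrier-treated control wells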
[4] = HUVEC growth inhibition – cell-based, human, primary screen (AID 575;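 active means viability at or below 30% in both replicate assays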;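 further: 100% = median of untreated cell wells with 0.1% DMSO on each plate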); details: HUVEC proliferation, CellTiter-Glo luminescence, 72 h; at 10 µM; stronger effect = lower value
[5] = H69AR cell proliferation blockers – human, duplicate replicates, primary screen (AID 580;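 active means viability at or under a set limit in both replicates, limit being median viability minus 3 SD, cut at about 48% in these data, passing the limit was not always enough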;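 further: 100% = mean luminescence of untreated wells and 0% = no signal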); details: H69AR lung tumor cells viability, ATP luminescence, 72 h; at 10 µM; stronger effect = lower value
[6] = MRP1 drug-resistance reversers in H69AR cells – cell-based, doxorubicin co-treatment, pilot screen (AID 601;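 active means viability loss from added drug above about 55%, and viability with drug at most 40%, in both replicates, limit read from the data, passing the limit was not always enough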); details: CellTiter-Glo, 72 h, at 10 µM; for differential viability (reversal): stronger effect = higher value
[7] = yeast transport mutant growth inhibition pilot in 384-well plates, post-Golgi transport modulator project (AID 636; in the data active means inhibition above about 31%); details: absorbance 615 nm, about 18 h, stronger effect = higher value
[8] = growth suppression of yeast trafficking mutant, preliminary HTS, modulators of trafficking downstream of Golgi apparatus project, 1536-format plate, OD 615 nm (AID 637; in the data active means inhibition above about 30%); details: yeast transport mutant growth, absorbance 615 nm, 18 h; stronger effect = higher value
[9] = S. cerevisiae growth inhibition in permissive medium (OD615), pilot counter-assay for S. cerevisiae lifespan shortening project, permissive growth control (AID 705;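 active means growth inhibition above 25% in both replicates, a cutoff set 3 SD above the mean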); details: OD615, 24 h, at 10 µM, stronger effect = higher value
[10] = S. cerevisiae growth inhibition in restrictive medium, OD615, pilot screen, restrictive growth control, yeast lifespan reduction project (AID 706;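 active means growth inhibition above a set limit, 3 SD over mean compound inhibition, in both replicates, cut at about 43% in these data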;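 further: modified DeaD lifespan yeast strain shifted to restrictive glucose medium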); details: OD615, 48 h, at 10 µM, stronger effect = higher value
[11] = doxorubicin toxicity protection in MRP-1 cells – H69AR cells, CellTiter-Glo, duplicate, MRP-1 activator project, pilot screen (AID 807;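 active means viability increase at or above a cutoff of the median across tested compounds plus 3 SD, cut at about 8.5% in these data, passing the limit was not always enough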;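 further: compound pretreatment 18-22 h then 72 h combined with doxorubicin; 0% = doxorubicin alone and 100% = vehicle without doxorubicin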); details: H69AR viability with doxorubicin, CellTiter-Glo luminescence; at 10 µM; stronger effect = higher value
[12] = viability of HCT116 without oncogenic beta-catenin – human colon tumor cells, pilot screen (AID 823;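 active means cell viability at or below a set limit in both duplicate runs, the limit being the all-compound median minus 4 SD, cut at about 23% in these data, passing the limit was not always enough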;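 further: 0% = wells killed by 20 µM Hyamine and 100% = untreated DMSO cell wells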); details: HCT116 beta-catenin knockout viability, CellTiter-Glo, 60 h; at 10 µM; stronger effect = lower value
[13] = viability of PTEN-null HCT116 cells – cell-based, HCT116 clonal line, CellTiter-Glo, pilot screen (AID 824;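 active means viability at or below 27.92% in each of two runs, the all-compound median minus 4 SD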;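 further: 0% = 20 µM Hyamine control and 100% = vehicle cell control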); details: HCT116 PTEN-deleted viability, 60 h, at 10 µM, stronger effect = lower value
[14] = RAM pathway blockade in budding yeast – dse1pr::URA3 reporter, 5-FOA selection, pilot screen (AID 869;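 active means inhibition over a set limit, the all-compound mean plus 3 SD, in both replicate runs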;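 further: 0% = DMSO wells with no growth and 100% = 10 µM 1-NA-PP1 with full growth; RAM network block rescues cells from 5-FOA so hits raise OD615 growth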); details: S. cerevisiae dse1pr::URA3 5-FOA growth, OD615, 2 d; at 10 µM; stronger effect = higher value; strain carries analog-sensitive mutant Cbk1 kinase
[15] = RAM signaling pathway blockade in yeast – S. cerevisiae, Pdr1DBD-CYC8 efflux-inhibited sensitized strain, primary screen (AID 1298;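 active means RAM network inhibition above 8.4% in each of two replicates, 3 SD over the compound average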;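 further: 0% = DMSO untreated cells without growth and 100% = 10 µM 1-NA-PP1 full growth; higher means more yeast growth rescued from 5-FOA killing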); details: S. cerevisiae cbk1-as DSE1-URA3 strain, 5-FOA growth OD615, 2 d; at 50 µM; stronger effect = higher value
[16] = H69AR cells + 2 uM doxorubicin, measured here: viability with 2 uM doxorubicin, stronger effect = lower value
[17] = H69AR cells, compound alone cytotoxicity

Cc1ccc(CCP(=O)(O)CN2CCOCC2)cn1
104%: viability [6, 17]
inactive: Her2 level [2] 87.5% | viability [3] 85% | viability [4] 101% | viability [5] 104% | differential viability (reversal) ([6]; H69AR cells + 2 uM doxorubicin) 12.3% | inhibition [7] -7.57% | inhibition [8] 3.61% | growth inhibition [9] -11.9% | growth inhibition [10] -9.14% | viability increase [11] 0.51% | viability [12] 89.2% | viability [13] 92.3% | inhibition [14] 0.17% | RAM network inhibition [15] -0.42%
91.4%: viability [6, 16]
85%: viability [1]

COc1ccc(S(=O)(=O)N2CCCC2C(=O)Nc2ccc(O)cc2)cc1 (stereo not given)
94.4%: viability [6, 16]
93.5%: viability [1]
inactive: Her2 level [2] 106% | viability [3] 93.5% | viability [4] 92.6% | viability [5] 98.4% | differential viability (reversal) ([6]; H69AR cells + 2 uM doxorubicin) 3.97% | inhibition [7] 0.13% | inhibition [8] -4.92% | growth inhibition [9] -1.65% | growth inhibition [10] 2.76% | viability increase [11] -0.78% | viability [12] 108% | viability [13] 108% | inhibition [14] 1.98% | RAM network inhibition [15] 4.8%
98.4%: viability [6, 17]

O=C(NCC1CCCO1)C1CCN(S(=O)(=O)c2cccc3cccnc23)CC1 (stereo not given)
inactive: Her2 level [2] 93.5% | viability [3] 102% | viability [4] 112% | viability [5] 101% | differential viability (reversal) ([6]; H69AR cells + 2 uM doxorubicin) 7.45% | inhibition [7] -2.53% | inhibition [8] -2.13% | growth inhibition [9] -2.44% | growth inhibition [10] 12% | viability increase [11] -1.56% | viability [12] 94.2% | viability [13] 93.7% | inhibition [14] 1.76% | RAM network inhibition [15] 2.72%
102%: viability [1]
94%: viability [6, 16]
101%: viability [6, 17]

O=C(NCc1ccc2c(c1)OCO2)C1CCCN(S(=O)(=O)c2cccc3cccnc23)C1 (stereo not given)
83.3%: viability [6, 17]
78.1%: viability [6, 16]
inactive: Her2 level [2] 85% | viability [3] 95.5% | viability [4] 70% | viability [5] 83.3% | differential viability (reversal) ([6]; H69AR cells + 2 uM doxorubicin) 5.17% | inhibition [7] -4.93% | inhibition [8] 4% | growth inhibition [9] -10.4% | growth inhibition [10] -10.5% | viability increase [11] -2.13% | viability [12] 84.9% | viability [13] 80.7% | inhibition [14] 0.32% | RAM network inhibition [15] 5.25%
95.5%: viability [1]

Cc1c(Cl)cccc1NC(=O)CCN1CCCCC1
94.9%: viability [6, 16]
inactive: Her2 level [2] 92% | viability [3] 100% | viability [4] 100% | viability [5] 101% | differential viability (reversal) ([6]; H69AR cells + 2 uM doxorubicin) 6% | inhibition [7] -2.8% | inhibition [8] 0.16% | growth inhibition [9] -7.21% | growth inhibition [10] 2.33% | viability increase [11] -1.01% | viability [12] 100% | viability [13] 96.4% | inhibition [14] 0.655% | RAM network inhibition [15] 4.96%
100%: viability [1]
101%: viability [6, 17]

CC1CCCN(C(=O)C23CCC(C)(C(=O)C2)C3(C)C)C1 (stereo not given)
99%: viability [1]
92.6%: viability [6, 16]
inactive: Her2 level [2] 92% | viability [3] 99% | viability [4] 103% | viability [5] 108% | differential viability (reversal) ([6]; H69AR cells + 2 uM doxorubicin) 15.3% | inhibition [7] -2.43% | inhibition [8] -3.17% | growth inhibition [9] -7.46% | growth inhibition [10] -8.69% | viability increase [11] -2.08% | viability [12] 97.7% | viability [13] 102% | inhibition [14] -0.565% | RAM network inhibition [15] 4.55%
108%: viability [6, 17]

CCOC(=O)c1ccc(-n2c(C)nc3c(cnn3-c3ccccc3C)c2=O)cc1
98.1%: viability [6, 17]
inactive: Her2 level [2] 108% | viability [3] 94% | viability [4] 117% | viability [5] 98.1% | differential viability (reversal) ([6]; H69AR cells + 2 uM doxorubicin) -3.79% | inhibition [7] -0.8% | inhibition [8] -3.93% | growth inhibition [9] 2.42% | growth inhibition [10] 2.89% | viability increase [11] -0.28% | viability [12] 94.4% | viability [13] 91% | inhibition [14] 1.17% | RAM network inhibition [15] 2.95%
102%: viability [6, 16]
94%: viability [1]

CCCCOCCCNC(=O)c1ccc(NC(C)=O)cc1
108%: viability [1]
86.6%: viability [6, 16]
inactive: Her2 level [2] 133% | viability [3] 108% | viability [4] 86.3% | viability [5] 96.6% | differential viability (reversal) ([6]; H69AR cells + 2 uM doxorubicin) 10% | inhibition [7] 1.04% | inhibition [8] -10.7% | growth inhibition [9] -9.19% | growth inhibition [10] -26.5% | viability increase [11] 0.09% | viability [12] 104% | viability [13] 97.4% | inhibition [14] 1.42% | RAM network inhibition [15] -0.63%
96.6%: viability [6, 17]

Cc1nc2ccccc2c2oc(C(=O)N3CCN(C(=O)c4ccco4)CC3)cc12
83.4%: viability [6, 16]
inactive: Her2 level [2] 95.5% | viability [3] 79% | viability [4] 87.4% | viability [5] 83.1% | differential viability (reversal) ([6]; H69AR cells + 2 uM doxorubicin) -0.275% | inhibition [7] -2.69% | inhibition [8] 1.67% | growth inhibition [9] -6.06% | growth inhibition [10] 2.71% | viability increase [11] -5.18% | viability [12] 101% | viability [13] 107% | inhibition [14] 0.195% | RAM network inhibition [15] 2.11%
83.1%: viability [6, 17]
79%: viability [1]

COc1ccc(C2C(C(=O)N3CCC(C)CC3)c3ccccc3C(=O)N2C)cc1 (stereo not given)
109%: viability [1]
inactive: Her2 level [2] 112% | viability [3] 109% | viability [4] 108% | viability [5] 94.9% | differential viability (reversal) ([6]; H69AR cells + 2 uM doxorubicin) -1.18% | inhibition [7] 1.23% | inhibition [8] 9.84% | growth inhibition [9] -17% | growth inhibition [10] -12% | viability increase [11] -2.5% | viability [12] 83.3% | viability [13] 82.9% | inhibition [14] 2.41% | RAM network inhibition [15] 7.41%
94.9%: viability [6, 17]
96.1%: viability [6, 16]
